Laboratory results as given in PubChem BioAssay (Tox21).
Results filed as inconclusive are left out. Active and inactive are the calls of the source. Unless noted, the call rests on the fitted dose curve; in most records, active means well fitted curve in the direction sought with a large enough effect in the repeat runs; inconclusive means weak or mixed curves; inactive means no such curve, though single readings can be large; an effect the other way counts as inactive or inconclusive.

What was measured:
[1] = qHTS assay to identify small molecule antagonists of the sonic hedgehog signaling (Shh) pathway (AID 1259369; calls by dose curve; further: nearly all actives have a fitted effect of over 45% in size)
In short: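 Read-out is luminescence from a firefly luciferase gene controlled by the Gli1 response element, in 3T3Gli1-Luc cells pre-incubated 4hr then exposed to compounds and conditioned medium for 24hr.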

[2] = target: Estrogen receptor beta (Homo sapiens) (UniProt Q92731); assay: qHTS assay to identify small molecule agonists of the estrogen receptor beta (ER-beta) signaling pathway (AID 1259377; active means well fitted activation curve with a large enough effect in the signal ratio in the repeat runs, not every such curve was filed as active; the % refers to the signal ratio)
In short: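 Read-out: beta-lactamase FRET fluorescence. Cell line: ER-beta-UAS-bla HEK293T in 2% charcoal-stripped FBS. Exposure: 16 hr at 37C. Substrate step: 2 h at room temperature.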

[3] = target: Estrogen receptor beta (Homo sapiens) (UniProt Q92731); assay: qHTS assay to identify small molecule antagonists of the estrogen receptor beta (ER-beta) signaling pathway (AID 1259378; active means well fitted inhibition curve with a large enough effect in the signal ratio in the repeat runs, not every such curve was filed as active; the % refers to the signal ratio)
In short: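 Antagonist mode: compounds added to beta-lactamase reporter HEK293T ER-beta-UAS cells stimulated with E2 (1nM final), 16 hr at 37C. LiveBLAzer B/G FRET substrate, 2 hours room temperature, fluorescence read-out.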

[4] = qHTS assay to identify small molecule agonists of the androgen receptor (AR) signaling pathway in the presence of an antagonist - cell viability counter screen (AID 1259379);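 further: MDA-kb2 human breast cancer cells carrying an MMTV luciferase reporter; series mostly up to about 92 µM; nearly all actives have a fitted effect of over 25% in size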
In short: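 Each compound was tested at 15 concentrations on MDA-kb2 cells in the presence of 3.0uM nilutamide. Viability was measured by CellTiter-Fluor fluorescence after a 16 hr incubation at 37C in a CO2-free atmosphere.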

[5] = qHTS assay to identify small molecule agonists of the estrogen receptor beta (ER-beta) signaling pathway - cell viability counter screen (AID 1259380); further: nearly all actives have a fitted effect of over 30% in size
In short: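 Compounds dissolved in DMSO were pin-transferred onto ER-beta-UAS-bla HEK293T cells that had settled 6 hr, and exposure ran 16 hr at 37C. Following the reporter read, CellTiter-Glo luminescence after 30 min at room temperature indicated cytotoxicity.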

[6] = qHTS assay to identify small molecule antagonists of the estrogen receptor beta (ER-beta) signaling pathway - cell viability counter screen (AID 1259382);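 further: HEK293T cells carrying ER-beta-UAS-bla reporter stimulated with estradiol; series mostly up to about 92 µM; nearly all actives have a fitted effect of over 55% in size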
In short: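 CellTiter-Glo ATP luminescence measured after the LiveBLAzer read in the same wells; ER-beta-UAS-bla HEK293T cells, 16 hr compound treatment with 1nM 17-beta-estradiol agonist at 37C, 5% CO2.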

[7] = qHTS assay to identify small molecule agonists of the estrogen receptor alpha (ER-alpha) signaling pathway in the presence of an antagonist - cell viability counter screen (AID 1259386);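 further: series mostly up to about 92 µM; cells exposed to compounds for 22 h at 37 °C before the viability read; nearly all actives have a fitted effect of over 30% in size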
In short: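 Using estrogen-depleted VM7Luc4E2 cells, the 15-concentration compound series was applied together with 10.0nM ICI-182,780 and incubated 22hr at 37C/5% CO2. Cell viability was then scored by CellTiter-Fluor.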

[8] = target: Progesterone receptor (Homo sapiens) (UniProt P06401); assay: qHTS assay to identify small molecule agonists of the progesterone receptor (PR) signaling pathway (AID 1346784; calls by dose curve; further: nearly all actives have a fitted effect of over 30% in size)
In short: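 Compounds were tested for PR agonism in HEK 293T cells bearing a beta-lactamase gene under UAS control. Treatment lasted 16 hr at 37C; signal came from fluorescence of a FRET substrate.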

[9] = qHTS assay to identify small molecule antagonists of the progesterone receptor (PR) signaling pathway - cell viability counter screen (AID 1346798); further: series mostly up to about 92 µM; nearly all actives have a fitted effect of over 50% in size
In short: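 Following a 4 hr attachment, PR-UAS-bla HEK293T cells in charcoal-stripped FBS medium were exposed to compounds with R5020 for 16 hr; CellTiter-Glo was added and luminescence read after 30 min at room temperature.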

[10] = qHTS assay to identify small molecule agonists of the progesterone receptor (PR) signaling pathway - cell viability counter screen (AID 1346799; calls by dose curve; further: nearly all actives have a fitted effect of over 45% in size)
In short: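 Here, 3,000 PR-UAS-bla HEK293T cells per well were treated with compounds for 16 hr after a 6 hr preincubation at 37C and 5% CO2; cell viability is the CellTiter-Glo luminescence signal.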

[11] = qHTS assay to identify small molecule antagonists of the TGF-beta/Smad signaling pathway - cell viability counter screen (AID 1346824); further: nearly all actives have a fitted effect of over 50% in size
In short: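 Cytotoxicity counter-screen run in the same wells as the beta-lactamase Smad reporter read: CellTiter-Glo luminescence after 30 min at room temperature. HEK 293T SBE-bla cells had 5 hr compound exposure at 37 C with TGF-beta1 (0.25 ng/mL stock).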

[12] = qHTS assay to identify small molecule agonists of the TGF-beta/Smad signaling pathway - cell viability counter screen (AID 1346829); further: top concentration of the series differs between compounds; nearly all actives have a fitted effect of over 45% in size
In short: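 Luminescence from CellTiter-Glo, read after a 30 min room-temperature incubation, gives cell viability of SBE-bla HEK 293T cells treated 5 hr with compounds at 37 C.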

[13] = qHTS assay to identify small molecule agonists of the TGF-beta/Smad signaling pathway (AID 1346859; active means well fitted activation curve with a large enough effect in the signal ratio in the repeat runs, not every such curve was filed as active; the % refers to the signal ratio; further: series mostly up to about 77 µM)
In short: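 Each well held 4,000 SBE-bla HEK 293T cells incubated overnight before compound addition; 5 hr later the cleavable FRET substrate went on for 2 hr at room temperature, and fluorescence was read at two emissions.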

[14] = target: Thyrotropin-releasing hormone receptor (Homo sapiens) (UniProt P34981); assay: qHTS assay to identify small molecule antagonists of the thyrotropin-releasing hormone receptor (TRHR) signaling pathway (AID 1346877; active means well fitted inhibition curve with a large enough effect in the repeat runs, not every such curve was filed as active; further: series mostly up to about 51 µM)
In short: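 Calcium signal in dye-loaded TRHR/HEK293 cells; compounds added 5 min before TRH (1 nM final); fluorescence monitored 3 min at 1 s steps.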

[15] = target: Androgen receptor (Homo sapiens) (UniProt P10275); assay: qHTS assay to identify small molecule agonists of the androgen receptor (AR) signaling pathway in the presence of an antagonist (AID 1259381; calls by dose curve; further: nearly all actives have a fitted effect of over 15% in size)
In short: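 Plated MDA-kb2 cells (3,000/well) were pre-incubated 5hr, given nilutamide (3.0uM final) or buffer, then dosed with compounds in DMSO at 15 concentrations. Luciferase activity was quantified by luminescence after 16hr at 37C.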

[16] = target: Estrogen receptor (Homo sapiens) (UniProt P03372); assay: qHTS assay to identify small molecule agonists of the estrogen receptor alpha (ER-alpha) signaling pathway in the presence of an antagonist (AID 1259383; calls by dose curve; further: top concentration of the series differs between compounds; nearly all actives have a fitted effect of over 15% in size)
In short: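 Luminescent ERE-luciferase reporter, VM7Luc4E2 cells (endogenous ER-alpha); 10.0nM ICI-182,780 final; 15-point compound titration; 22hr at 37C; ONE-Glo, 30min RT.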

[17] = target: Thyrotropin receptor (Homo sapiens) (UniProt P16473); assay: qHTS assay to identify small molecule antagonists of the thyroid stimulating hormone receptor (TSHR) signaling pathway (AID 1259385; calls by dose curve; further: nearly all actives have a fitted effect of over 20% in size)
In short: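 Antagonist mode: compound-treated TSHR-expressing HEK293 cells were stimulated with 1.5 ng/mL TSH (final) in presence of Ro20-1724 for 30 min at RT. HTRF cAMP detection after 1 h; each compound tested at 15 concentrations, triplicate.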

[18] = qHTS assay to identify small molecule agonists or antagonists of the thyroid stimulating hormone receptor (TSHR) signaling pathway - wild type cell line counter screen (AID 1259384; calls by dose curve)
In short: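 Counter screen in untransfected Hek293: compounds (15-point titration, triplicate) plus phosphodiesterase inhibitor Ro20-1724 added after 18 h plating; 30 min RT. Intracellular cAMP via competitive d2/cryptate immunoassay, 1 h incubation.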

[19] = target: Thyrotropin-releasing hormone receptor (Homo sapiens) (UniProt P34981); assay: qHTS assay to identify small molecule agonists of the thyrotropin-releasing hormone receptor (TRHR) signaling pathway (AID 1346891; calls by dose curve; further: series mostly up to about 58 µM)
In short: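 Screening of agonists relied on calcium signalling in HEK293 cells expressing human TRHR: dye loading 2 h at 37 °C preceded compound addition and a 3-min fluorescence time course.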

[20] = target: Progesterone receptor (Homo sapiens) (UniProt P06401); assay: qHTS assay to identify small molecule antagonists of the progesterone receptor (PR) signaling pathway (AID 1346795; active means well fitted inhibition curve with a large enough effect in the signal ratio in the repeat runs, not every such curve was filed as active; the % refers to the signal ratio)
In short: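 In HEK293T cells bearing the PR-UAS-bla reporter, compound effects on promegestone-driven (1 nM) beta-lactamase expression are assessed after 16 hr using a fluorescent FRET substrate incubated 2 hr at room temperature.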

Measured: Potency

Thyrotropin receptor (Homo sapiens), sequence (P16473 whole entry, looked up): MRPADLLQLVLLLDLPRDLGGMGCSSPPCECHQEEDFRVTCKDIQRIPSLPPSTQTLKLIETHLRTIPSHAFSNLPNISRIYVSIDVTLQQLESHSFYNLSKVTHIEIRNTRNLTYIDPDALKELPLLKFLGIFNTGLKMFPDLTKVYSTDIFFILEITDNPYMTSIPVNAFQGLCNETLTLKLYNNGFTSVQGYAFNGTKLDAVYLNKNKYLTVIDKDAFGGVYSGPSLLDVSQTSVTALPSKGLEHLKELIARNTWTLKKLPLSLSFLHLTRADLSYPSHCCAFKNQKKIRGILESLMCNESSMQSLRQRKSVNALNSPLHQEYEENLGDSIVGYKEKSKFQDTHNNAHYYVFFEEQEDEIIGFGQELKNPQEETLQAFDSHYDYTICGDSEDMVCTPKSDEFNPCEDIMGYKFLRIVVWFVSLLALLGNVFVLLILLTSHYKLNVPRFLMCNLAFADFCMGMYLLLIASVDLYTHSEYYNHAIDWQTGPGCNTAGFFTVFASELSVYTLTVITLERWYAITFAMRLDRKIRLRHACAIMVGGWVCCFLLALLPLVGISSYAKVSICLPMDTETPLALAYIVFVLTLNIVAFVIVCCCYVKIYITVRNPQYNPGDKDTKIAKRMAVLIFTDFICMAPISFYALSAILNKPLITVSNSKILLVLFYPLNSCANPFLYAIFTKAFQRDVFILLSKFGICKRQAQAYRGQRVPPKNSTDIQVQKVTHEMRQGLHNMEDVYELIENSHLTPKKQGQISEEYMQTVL
Androgen receptor (Homo sapiens), sequence (P10275 whole entry, looked up): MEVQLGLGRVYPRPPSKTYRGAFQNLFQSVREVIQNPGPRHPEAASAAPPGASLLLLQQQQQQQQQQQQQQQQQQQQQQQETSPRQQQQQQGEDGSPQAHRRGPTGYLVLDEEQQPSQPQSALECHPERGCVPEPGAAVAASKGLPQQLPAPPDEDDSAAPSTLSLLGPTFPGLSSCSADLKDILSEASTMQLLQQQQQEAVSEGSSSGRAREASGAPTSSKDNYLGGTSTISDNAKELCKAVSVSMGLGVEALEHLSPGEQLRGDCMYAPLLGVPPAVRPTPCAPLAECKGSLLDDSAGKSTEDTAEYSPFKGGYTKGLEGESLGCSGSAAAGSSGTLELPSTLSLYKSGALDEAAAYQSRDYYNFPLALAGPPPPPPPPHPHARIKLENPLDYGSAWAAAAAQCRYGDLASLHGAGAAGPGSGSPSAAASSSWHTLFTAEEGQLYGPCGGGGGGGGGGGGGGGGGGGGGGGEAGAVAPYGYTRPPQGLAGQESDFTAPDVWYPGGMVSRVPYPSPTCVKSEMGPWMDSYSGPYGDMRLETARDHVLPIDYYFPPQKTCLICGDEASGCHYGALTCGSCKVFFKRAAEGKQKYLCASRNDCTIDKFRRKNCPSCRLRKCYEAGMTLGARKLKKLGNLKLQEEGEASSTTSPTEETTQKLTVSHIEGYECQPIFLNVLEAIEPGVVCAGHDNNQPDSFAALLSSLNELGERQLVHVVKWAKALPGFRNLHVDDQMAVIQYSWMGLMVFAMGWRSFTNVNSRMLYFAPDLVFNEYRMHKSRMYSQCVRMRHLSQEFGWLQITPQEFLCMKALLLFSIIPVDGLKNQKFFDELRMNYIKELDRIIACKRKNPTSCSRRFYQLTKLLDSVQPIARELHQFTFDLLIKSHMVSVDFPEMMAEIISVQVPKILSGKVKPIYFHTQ
Estrogen receptor beta (Homo sapiens), sequence (Q92731 whole entry, looked up): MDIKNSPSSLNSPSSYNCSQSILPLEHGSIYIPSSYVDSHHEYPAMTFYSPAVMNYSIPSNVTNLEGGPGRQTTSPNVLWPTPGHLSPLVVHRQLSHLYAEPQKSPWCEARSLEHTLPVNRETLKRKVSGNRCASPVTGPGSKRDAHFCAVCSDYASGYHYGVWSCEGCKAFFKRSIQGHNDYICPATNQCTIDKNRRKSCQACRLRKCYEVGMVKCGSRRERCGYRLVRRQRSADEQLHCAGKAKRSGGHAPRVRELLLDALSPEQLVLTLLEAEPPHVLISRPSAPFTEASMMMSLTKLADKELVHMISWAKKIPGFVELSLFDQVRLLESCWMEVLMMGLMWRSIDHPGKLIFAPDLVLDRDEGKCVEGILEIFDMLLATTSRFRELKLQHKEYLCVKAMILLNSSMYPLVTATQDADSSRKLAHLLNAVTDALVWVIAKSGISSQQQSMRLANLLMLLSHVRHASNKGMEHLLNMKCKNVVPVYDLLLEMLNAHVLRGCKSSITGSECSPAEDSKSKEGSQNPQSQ
Estrogen receptor (Homo sapiens), sequence (P03372 whole entry, looked up): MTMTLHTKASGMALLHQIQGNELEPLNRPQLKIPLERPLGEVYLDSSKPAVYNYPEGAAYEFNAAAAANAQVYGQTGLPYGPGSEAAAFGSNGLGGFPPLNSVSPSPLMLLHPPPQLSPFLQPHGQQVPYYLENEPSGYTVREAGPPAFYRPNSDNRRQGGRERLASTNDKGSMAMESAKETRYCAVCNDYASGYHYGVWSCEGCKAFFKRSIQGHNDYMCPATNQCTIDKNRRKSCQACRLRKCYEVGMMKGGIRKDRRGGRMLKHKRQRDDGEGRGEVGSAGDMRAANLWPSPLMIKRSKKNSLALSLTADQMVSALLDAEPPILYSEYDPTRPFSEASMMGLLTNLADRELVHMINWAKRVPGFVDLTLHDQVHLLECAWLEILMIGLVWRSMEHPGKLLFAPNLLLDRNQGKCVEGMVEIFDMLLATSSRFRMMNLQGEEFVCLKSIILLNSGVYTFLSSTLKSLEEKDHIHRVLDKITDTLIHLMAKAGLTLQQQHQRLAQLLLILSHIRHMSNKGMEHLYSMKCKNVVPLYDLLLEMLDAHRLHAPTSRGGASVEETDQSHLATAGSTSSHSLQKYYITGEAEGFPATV
Progesterone receptor (Homo sapiens), sequence (P06401 whole entry, looked up): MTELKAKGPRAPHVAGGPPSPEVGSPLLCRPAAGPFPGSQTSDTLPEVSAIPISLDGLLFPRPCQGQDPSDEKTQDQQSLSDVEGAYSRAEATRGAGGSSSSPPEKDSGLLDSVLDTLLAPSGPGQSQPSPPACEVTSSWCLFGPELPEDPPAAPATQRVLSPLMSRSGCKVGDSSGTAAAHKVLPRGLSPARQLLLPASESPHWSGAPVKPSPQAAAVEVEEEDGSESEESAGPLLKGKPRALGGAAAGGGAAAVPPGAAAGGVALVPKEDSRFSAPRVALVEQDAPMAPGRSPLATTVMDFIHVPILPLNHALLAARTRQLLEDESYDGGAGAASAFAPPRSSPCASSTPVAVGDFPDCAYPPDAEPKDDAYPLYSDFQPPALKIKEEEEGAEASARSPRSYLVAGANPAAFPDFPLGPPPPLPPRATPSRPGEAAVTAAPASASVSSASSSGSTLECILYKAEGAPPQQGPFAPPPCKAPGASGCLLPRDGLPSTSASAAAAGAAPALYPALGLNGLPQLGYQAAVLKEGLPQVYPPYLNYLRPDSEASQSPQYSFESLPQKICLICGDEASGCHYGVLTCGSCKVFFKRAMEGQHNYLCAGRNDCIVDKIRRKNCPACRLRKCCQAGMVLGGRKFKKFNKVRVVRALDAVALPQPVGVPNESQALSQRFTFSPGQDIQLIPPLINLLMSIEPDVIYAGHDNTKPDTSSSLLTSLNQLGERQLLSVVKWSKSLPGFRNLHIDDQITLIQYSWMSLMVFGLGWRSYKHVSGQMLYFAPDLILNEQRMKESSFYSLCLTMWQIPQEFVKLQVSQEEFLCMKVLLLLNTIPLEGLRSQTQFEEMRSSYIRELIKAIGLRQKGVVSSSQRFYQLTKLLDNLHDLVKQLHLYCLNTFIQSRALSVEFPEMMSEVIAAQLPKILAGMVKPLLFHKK
Thyrotropin-releasing hormone receptor (Homo sapiens), sequence (P34981 whole entry, looked up): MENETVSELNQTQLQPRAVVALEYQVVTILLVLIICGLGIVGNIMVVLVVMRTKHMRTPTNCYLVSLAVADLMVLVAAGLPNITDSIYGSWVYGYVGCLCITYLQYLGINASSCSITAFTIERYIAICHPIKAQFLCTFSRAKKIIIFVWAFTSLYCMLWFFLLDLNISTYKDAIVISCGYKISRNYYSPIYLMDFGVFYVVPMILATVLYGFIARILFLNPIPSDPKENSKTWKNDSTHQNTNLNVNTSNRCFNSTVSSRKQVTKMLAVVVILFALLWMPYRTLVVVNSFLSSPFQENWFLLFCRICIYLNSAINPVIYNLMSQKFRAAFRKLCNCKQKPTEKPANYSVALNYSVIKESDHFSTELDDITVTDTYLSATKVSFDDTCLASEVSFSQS

N#CCc1ccc(Cl)cc1
not listed: [15] | [16] | [17] | [18] | [19] | [20]
inactive: all other assays above

Cc1ccc(CCl)cc1
not listed: [4] | [10] | [14] | [18] | [19] | [20]
inactive: all other assays above

BrCBr
not listed: [15] | [20]
inactive: all other assays above

N#Cc1ccccc1N
not listed: [7] | [8] | [20]
inactive: all other assays above

ClC1=C(Cl)[C@]2(Cl)[C@@H]3[C@@H](Cl)[C@@H](Cl)C[C@@H]3[C@@]1(Cl)C2(Cl)Cl
not listed: [7] | [10] | [17] | [18]
inactive: all other assays above

Cc1cc(C)cc(OP(=O)(Oc2cc(C)cc(C)c2)Oc2cc(C)cc(C)c2)c1
not listed: [10] | [14] | [15] | [16] | [19] | [20]
inactive: all other assays above

COc1cc(N)c(Cl)cc1C(=O)NC1CN2CCC1CC2 (stereo not drawn)
not listed: [7] | [10] | [12] | [15] | [16]
inactive: all other assays above

CCCCOP(=O)(CCCC)OCCCC
not listed: [14] | [16] | [17] | [18] | [19]
inactive: all other assays above
